Experimental findings from PubChem BioAssay (Tox21) are described below.

Where “and” joins values, the source holds several entries; their conditions need not be identical. Identical values can stand only once. Results filed as inconclusive are left out. A call without a number means that no potency is given here. Values without a mark were called inactive. Calls of active or inactive are those of the source. Calls come from the whole dose curve; as a rule, active = well fitted inhibition curve with a large enough effect in the signal ratio in the repeat runs (not every such curve was filed as active); inconclusive = weak or mixed curves; inactive = flat fitted curve, though single readings scatter; the % refers to the signal ratio.
Potency is the fitted concentration of half-maximal effect.

In this experiment the target is Progesterone receptor (Homo sapiens) (UniProt P06401). Kind of experiment: qHTS assay to identify small molecule antagonists of the progesterone receptor (PR) signaling pathway (AID 1346795). Conditions: PR-UAS-bla HEK293T, beta-lactamase FRET ratio, 16 h; series mostly up to 92.4 µM. The source says: National Center for Advancing Translational Sciences [NCATS]
Progesterone receptor (Homo sapiens), sequence (P06401 whole entry, looked up): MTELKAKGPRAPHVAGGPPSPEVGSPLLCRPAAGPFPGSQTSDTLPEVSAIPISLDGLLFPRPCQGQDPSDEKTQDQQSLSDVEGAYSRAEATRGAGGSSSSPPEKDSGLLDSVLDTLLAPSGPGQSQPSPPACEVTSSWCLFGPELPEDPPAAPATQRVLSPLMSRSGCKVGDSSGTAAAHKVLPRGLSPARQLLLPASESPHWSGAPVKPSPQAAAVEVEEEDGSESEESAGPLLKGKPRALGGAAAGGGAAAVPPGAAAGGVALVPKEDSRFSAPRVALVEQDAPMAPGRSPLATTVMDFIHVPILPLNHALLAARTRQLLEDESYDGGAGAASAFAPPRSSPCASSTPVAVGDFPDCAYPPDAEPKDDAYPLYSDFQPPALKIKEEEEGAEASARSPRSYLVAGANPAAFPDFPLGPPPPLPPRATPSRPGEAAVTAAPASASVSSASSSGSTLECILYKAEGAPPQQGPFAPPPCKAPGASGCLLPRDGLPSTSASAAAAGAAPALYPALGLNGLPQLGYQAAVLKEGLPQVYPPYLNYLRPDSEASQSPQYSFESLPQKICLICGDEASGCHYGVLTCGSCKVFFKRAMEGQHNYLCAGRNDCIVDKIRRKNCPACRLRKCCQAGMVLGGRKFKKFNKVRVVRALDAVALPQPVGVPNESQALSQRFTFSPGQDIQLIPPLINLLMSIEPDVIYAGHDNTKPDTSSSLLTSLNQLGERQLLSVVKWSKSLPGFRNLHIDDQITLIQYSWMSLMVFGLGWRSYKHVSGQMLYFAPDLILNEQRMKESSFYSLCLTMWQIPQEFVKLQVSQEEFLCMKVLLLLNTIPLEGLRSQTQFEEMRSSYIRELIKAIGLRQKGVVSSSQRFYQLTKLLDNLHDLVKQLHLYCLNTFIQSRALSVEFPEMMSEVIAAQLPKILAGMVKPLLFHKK
NIH Chemical Genomics Center [NCGC]
U.S. Environmental Protection Agency [EPA]
National Institutes of Environmental Health Sciences [NIEHS]
National Toxicology Program [NTP]
U.S. Food and Drug Administration [FDA]
Progesterone receptor (PR), a nuclear hormone receptor, plays an important role in development, metabolic homeostasis and reproduction. […] Endocrine disrupting chemicals (EDCs) and their interactions with steroid hormone receptors like PR causes disruption of normal endocrine function. To identify the compounds that inhibit PR signaling, a PR-UAS-bla GripTite cell line i.e. PR-UAS-bla HEK293T (Invitrogen, Carlsbad, CA, USA) containing a beta-lactamase reporter gene under the control of an Upstream Activator Sequence (UAS) was used to screen Tox21 10K compound library.
Tox21 Assay Protocol Summary:
PR-UAS-bla HEK293T cells were dispensed at 3,000 cells/4 uL of assay medium containing 2% charcoal stripped FBS per well into black wall/clear-bottom 1536-well plates using a Multidrop Combi (ThermoFisher Scientific, Waltham, MA) dispenser. After the assay plates were incubated at a 37C and 5% CO2 for 6 hr, 23 nL of compounds dissolved in DMSO, positive controls or DMSO only was transferred to the assay plate by a Pintool station (Kalypsys, San Diego, CA), followed by addition of 1 uL (1nM as final concentration) of Promegestone (R5020) in assay medium using a BioRAPTR FRD (Flying Reagent Dispenser, Aurora Discovery, San Diego, CA). The plates were incubated at 37C and 5% CO2 for 16 hr. Then 1 uL of LiveBLAzer B/G FRET substrate was added using a FRD. After the plates were incubated at room temperature for 2 hours, fluorescence intensity was measured by an Envision plate reader (PerkinElmer, Shelton, CT).
(In general: In qHTS, concentration-response curves come from the screen itself.)
For `NC(CO)(CO)CO`, the Potency result is “inactive”.
For `Cc1c(C(=O)O)c(O)cc2c1C(=O)c1c(O)c([C@@H]3O[C@H](CO)[C@@H](O)[C@H](O)[C@H]3O)c(O)c(O)c1C2=O`, the Potency result was “inactive”.
Take `CC(=O)C(=O)O`: the Potency entry is “inactive”.
Regarding `COc1ccc(C(Cl)=C(c2ccc(OC)cc2)c2ccc(OC)cc2)cc1`, the Potency is 6.82 µM (active) and 5.45 µM (active) and 4.22 µM (active).
With `Cn1c(=O)c2c(ncn2C)n(C)c1=O`, the Potency result is “inactive”.
Regarding `NS(=O)(=O)c1cc2c(cc1Cl)NCNS2(=O)=O`, the Potency result is “inactive”.
The same measure, in the same setting: for `Cc1ccc(S(=O)(=O)O)cc1` the value was “inactive”.
For `CCCc1cc(=O)[nH]c(=S)[nH]1`, the Potency result was “inactive”.
Consider `Cc1cn([C@H]2C=C[C@@H](CO)O2)c(=O)[nH]c1=O`, for which the Potency result was “inactive”.
As to `COc1ccc2c(c1)c(CC(=O)O)c(C)n2C(=O)c1ccc(Cl)cc1`, the Potency result was “inactive”.
Turning to `CS(=O)(=O)OCCCCOS(C)(=O)=O`, the Potency result was “inactive”.
Take `O=C1c2c(O)cccc2Cc2cccc(O)c21`: the Potency result is “inactive”.
For `COc1ccc2cc(S(=O)(=O)N[C@H](CC(=O)N[C@H](Cc3ccc(CN4[C@H](C)CCC[C@@H]4C)cc3)C(=O)N(C)C(C)C)c3ccc4c(c3)OCO4)ccc2c1`, the Potency is 57.9 µM (active).
In the case of `Cc1cc(=O)oc2cc(O)ccc12`, the Potency result is “inactive”.
Regarding `Nc1ccc2c(c1)CN1C(=O)c3ccccc3C1=N2`, the activity change, negative = inhibition is -14.5% [at 18.9 µM].
For `Nc1c(N=Nc2ccc(-c3ccc(N=Nc4cc(S(=O)(=O)O)c5ccccc5c4N)cc3)cc2)cc(S(=O)(=O)O)c2ccccc12`, the Potency result is “inactive”.
The same measure, in the same setting: for `CC12CCC(CC1)C(C)(C)O2` the value was “inactive”.
As for `CC(=O)CC(c1ccccc1)c1c(O)c2ccccc2oc1=O` (stereo not given), the Potency result is “inactive”.
As to `COc1cccc(O)c1O`, the Potency result is “inactive”.
Consider `CN(C)CCOC(C)(c1ccccc1)c1ccccn1` (stereo not given), for which the Potency result was “inactive”.
On to `Nc1c2c(nc3ccccc13)CCCC2`, for which the Potency entry was “inactive”.
Consider `CCCC[P+](CCCC)(CCCC)CCCC`, for which the Potency result is “inactive”.
Take `C[C@](N)(Cc1ccc(O)c(O)c1)C(=O)O`: the Potency entry was “inactive”.
`Nc1ccc(S(N)(=O)=O)cc1`: the Potency result is “inactive”.
As for `CN(N=O)C(=O)N[C@@H]1[C@@H](O)[C@H](O)[C@@H](CO)O[C@@H]1O`, the Potency result is “inactive”.
Still for that read-out and setting: to `CCCCOC(=O)c1ccc(O)cc1` belongs 27.6 µM (active) and 27.3 µM (active) and 26.6 µM (active).
In the case of `CCCCCCCC(=O)OCC(COC(=O)CCCCCCC)OC(=O)CCCCCCC`, the Potency result was “inactive”.
Take `C1CCC(C(CC2CCCCN2)C2CCCCC2)CC1` (stereo not given): the Potency is 29.8 µM (active).
On to `O=CC(=O)c1ccccc1`, for which the Potency entry is “inactive”.
Consider `Cc1ncc([N+](=O)[O-])n1C`, for which the Potency entry is “inactive”.
For `CCCCCCc1ccc(O)cc1O`, the Potency is 27.4 µM (active) and 27.3 µM (active) and 23.7 µM (active).
Take `O=C1NS(=O)(=O)c2ccccc21`: the Potency result was “inactive”.
On the same count and under the same terms, for `CNNCc1ccc(C(=O)NC(C)C)cc1` the value was “inactive”; for `CCOC(N)=O`, “inactive”.
With `CC(=O)Nc1c(I)c(NC(C)=O)c(I)c(C(=O)O)c1I`, the Potency result is “inactive”.
Turning to `C/C=C/C=C/C(=O)O`, the Potency entry was “inactive”.
With `CCCCC1(COC(=O)CCC(=O)O)C(=O)N(c2ccccc2)N(c2ccccc2)C1=O`, the Potency result is “inactive”.
In the case of `CCCCC(CC)C(=O)O` (stereo not given), the Potency result is “inactive”.
Regarding `NS(=O)(=O)O`, the Potency result was “inactive”.
Same read-out and setting: for `CCN(CC)C(=O)c1cccc(C)c1` the value was “inactive”.
